ATG4B inhibitor: inhibitors of human ATG4B cysteine protease; Q9Y4P1; ATG4B cleavage of LC3-PLA2, NBD-HPC fluorescence, 1 h; inhibition, % at 8.33 µM; 0.51% of 340,000 active; in the data active means inhibition above about 40%
NRP1-CendR mod: modulators of CendR peptide binding to human neuropilin-1. O14786. FAM-RPARPAR peptide binding to NRP-1, fluorescence polarization. inhibition, % at 25 µM. 0.85% of 360,000 active. AID 602438;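 active means inhibition or corrected inhibition above about 18%, plus a signal ratio from 0.5 to 1.5, limit read from the data, passing the limit was not always enough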
SKN-1 block: blocks SKN-1 activity in C. elegans; 0.49% of 360,000 active; inhibition, % at 21.8 µM; C. elegans VP596 Pgst-4::GFP/RFP ratio, acrylamide-induced, 24 h;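 active means interference check ratio from 0.5 to 1.5 plus GFP to RFP signal ratio inhibition reaching or exceeding a fixed threshold, cut at about 30% in these data, passing the limit was not always enough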
MPTP inh: blocks calcium-induced mitochondrial swelling | isolated mouse mitochondria, Ca2+ swelling absorbance, 30 min | inhibition, % at 10 µM | 1.4% of 360,000 active | AID 602449;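 active means inhibition of 50% or more, scaled per plate between neutral and stimulator controls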;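 further: 0% = DMSO wells given calcium and 100% = 1 mM EGTA wells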
F508del corr: correctors of CFTR F508del function in bronchial epithelial cells. CFBE cells, YFP halide quenching; stimulated with forskolin plus potentiator P3; % fluorescence drop versus neutral controls. AID 720511. activity (quench increase), % at 7.58 µM. 0.36% of 350,000 active;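 active means mean added fluorescence quench of at least 8% versus neutral control, with both replicates also reaching 8%; inconclusive means only one of the mean or replicate conditions met; inactive means mean below 8% and not both replicates reaching 8%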;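 further: cells transiently co-express mutant CFTR-F508del with the halide-sensitive YFP; corrector assay measuring rescue of mutant channel to the surface after 24 h compound exposure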
MPTP counter: membrane potential counter-screen of mitochondrial pore inhibitors; shares compounds with MPTP inh; isolated mitochondria, Rhodamine 123 fluorescence; inhibition, % at 10 µM; 78% of 5,000 active; AID 624504; in the data active means inhibition above about 22%;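 further: 0% = DMSO vehicle and 100% = positive control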
MPTP swell DR: MPTP inhibition, dose response swelling confirmation | isolated mitochondria swelling, absorbance | AID 651561 | IC50, µM | shares compounds with MPTP inh | 58% of 780 active; in the data active means IC50 below about 20 µM
MPTP cs DR: counter-screen for mitochondrial permeability transition pore inhibitors, dose response | shares compounds with MPTP inh | IC50, µM | 49% of 780 active | isolated mitochondria counterscreen, fluorescence read-out; in the data active means IC50 below about 80 µM
* hit, by the source's call; ? = inconclusive; nt = not tested or not shown; ! = not active in a repeat. This is a sample that favours compounds with a hit; in the whole collection about 2.7% have one here.

SMILES | ATG4B inhibitor | NRP1-CendR mod | SKN-1 block | MPTP inh | F508del corr | MPTP counter | others
COc1ccc(C2=C/C(=C\c3cccc(OC(C)=O)c3)C(=O)O2)cc1 | -2.9 | -14.3 | -2.7 | 56.7* | -0.4 | 60.4*
Cc1csc2ncnc(N3CCN(C(=S)Nc4ccc(F)cc4F)CC3)c12 | -5.0 | 1.2 | 3.8 | 82.5* | 0.1 | 74.6*
Cc1cccnc1N(C(=O)Nc1cccc(Cl)c1)C1=NCC(C)(C)S1 | -1.7 | 12.7 | 5.3 | 52.3* | nt | 74.7*
O=C(C[C@@H]1C=C[C@@H](NC(=O)c2ccncc2)[C@@H](CO)O1)NCCc1ccncc1 | nt | nt | nt | nt | 4.9 | nt
C=CCN(C)CC/C=C1\c2ccccc2CSc2ccccc21 | -1.3 | 10.4 | -6.2 | 74.3* | nt | -1.6 | MPTP swell DR=17.5*;MPTP cs DR=73.9*
CC(C)c1ccc(NC2CCCN(C(=O)c3cnsn3)C2)cc1 (stereo not given) | 25.1 | 1.3 | 8.9 | 0.5 | -3.7 | nt
C[C@@H]1CN([C@@H](C)CO)C(=O)Cc2cc(NC(=O)Nc3ccc(F)cc3)ccc2O[C@H]1CN(C)C(=O)NC1CCCCC1 | nt | nt | nt | nt | 1.3 | nt
CCSc1ncc(/C=N/Nc2ccc(Cl)cc2)n1C | -6.5 | 1.0 | -8.9 | -1.4 | nt | nt
Cc1cc(C)c(CN2CCN(C(=O)Cn3cnc4c(OCc5ccccc5)ncnc43)CC2)c(C)c1 | nt | -10.8 | -27.1 | 67.1* | -1.8 | 84.2*
O=S(=O)(NCc1ccccc1)c1ccc(-c2cnc(C3CC3)o2)cc1 | -0.6 | 5.8 | 2.0 | -0.6 | 5.0 | nt
COc1ccc(Cc2nnc(Nc3ccc(Cl)cc3)[nH]c2=O)cc1 | 0.2 | -10.9 | -5.4 | 84.2* | -1.8 | 67.3*
CCCCc1ccc(S(=O)(=O)NNC(=S)NCc2ccco2)cc1 | -14.2 | 3.8 | -6.7 | 83.4* | nt | 64.8*
Cc1cccc(C(=O)NC(=S)NNC(=O)c2ccccc2Cl)c1 | -7.8 | 0.8 | 7.0 | 85.1* | nt | -7.5
COCC(=O)N1[C@H](C#N)[C@H](c2ccccc2-c2cccc(OC)c2)[C@@H]1CO | nt | nt | nt | nt | 1.0 | nt
CCOc1cc(C)c(S(=O)(=O)Nc2ccc3cn[nH]c3c2)cc1C | -19.5 | 2.3 | 20.7 | 72.5* | nt | 75.9*
COc1cccc(NC(=O)Nc2nc(SC)ns2)c1 | 8.6 | -1.8 | 4.2 | 68.7* | 1.5 | 80.8*
CCCc1c(NC(=O)Nc2ccc(Cl)cc2Cl)cnn1-c1ccccc1 | 8.1 | -13.7 | -2.0 | 83.4* | 0.0 | 75.6*
CC(C)C#Cc1ccc2c(c1)O[C@@H](CN(C)C(=O)CN(C)C)[C@H](C)CN([C@H](C)CO)S2(=O)=O | nt | nt | nt | nt | 4.0 | nt
Cc1ccc(C2(CCNC(C)c3cccs3)CCOC(C(C)C)C2)cc1 (stereo not given) | -4.9 | -16.2 | 0.0 | 90.8* | 0.5 | -14.2 | MPTP swell DR=12.3*;MPTP cs DR=59.3*
Cc1nn(-c2cc(C(F)(F)F)ccc2Cl)c2nc(C(Cl)(Cl)Cl)[nH]c(=O)c12 | 6.8 | 11.6 | -6.7 | 78.3* | -0.6 | 81.9*
CN(C)CCCN(C(=O)c1ccc(S(=O)(=O)N2CCCC2)cc1)c1nc2c(F)cc(F)cc2s1 | 0.8 | 7.0 | 0.4 | 19.5 | 0.8 | nt
COc1ccc(N(CC(=O)Nc2ccc(F)c(Cl)c2)S(=O)(=O)c2c(C)noc2C)cc1 | 30.3 | 4.2 | 9.5 | 68.8* | nt | 77.7*
N#C/C(=N\Nc1ccc(Cl)cc1)C(N)=S | -6.6 | 3.2 | 39.1* | 70.0* | ? | 91.9*
O=C(C[C@H]1CC[C@@H](NC(=O)Nc2ccccc2)[C@@H](CO)O1)NCc1cccc(F)c1 | nt | nt | nt | nt | 0.2 | nt
CCC(C)Sc1cc(-c2nc3ccc(C)cn3c2NCc2ccccc2)ccc1OC (stereo not given) | 8.1 | 0.5 | 9.1 | 53.5*! | 0.2 | 104.9*
SMILES | ATG4B inhibitor | NRP1-CendR mod | SKN-1 block | MPTP inh | F508del corr | MPTP counter | others
CCc1c(-c2ccccc2)nc2sc3c(c2c1N)CCCC3 | 36.0 | -0.9 | 8.1 | 83.7* | nt | 70.2*
Cc1ccc2oc(-c3ccc(NC(=O)c4ccncc4)cc3O)nc2c1 | -2.6 | -3.6 | 17.2 | -1.2 | -1.2 | nt
O=C(C[C@H]1C=C[C@H](NC(=O)C2CCOCC2)[C@@H](CO)O1)NCc1ccncc1 | nt | nt | nt | nt | -1.6 | nt
CN(C)S(=O)(=O)c1cccc(NC(=S)NNC(=O)c2cc3ccccc3cc2O)c1 | 22.1 | -1.2 | 2.4 | 51.7* | 2.4 | 48.0*
CC1CCc2c(nc3sc4c(c3c2N)CCCC4)C1 (stereo not given) | 15.2 | 3.7 | 1.7 | 76.1* | nt | 83.9*
Cc1ccc(C)c(NC(=O)C2C(c3ccccc3)C2(Cl)Cl)c1 (stereo not given) | 10.8 | 3.6 | 1.1 | 75.7* | nt | 88.9*
CCOc1ccc2c(c1)C(C)=CC(C)(C)N2S(=O)(=O)c1ccc(NC(C)=O)cc1 | -1.1 | 5.0 | 3.3 | 0.3 | 1.0 | nt
O=C1CN(Cc2ccccc2)C[C@@H]2[C@H](c3ccc(-c4cccnc4)cc3)[C@@H](CO)N12 | nt | nt | nt | nt | 0.4 | nt
O=C(C[C@H]1CC[C@@H]2[C@H](COC[C@@H](O)CN2Cc2cccc(Cl)c2)O1)Nc1nccs1 | nt | nt | nt | nt | -4.2 | nt
COc1ccc(Br)cc1CN(C)CC(O)COc1ccc(Br)cc1 (stereo not given) | 2.4 | 13.4 | 35.5* | 80.2* | -0.5 | -0.9 | MPTP swell DR=18.3*;MPTP cs DR=41.7*
S=C(NCC1CCCCC1)Nc1ccc(Oc2ccccc2)cc1 | 29.1 | 6.5 | -4.9 | 86.3* | 1.9 | 86.2*
CO[C@H]1CN(C)C(=O)c2ccc(NC(=O)Nc3ccc(Cl)cc3)cc2OC[C@H](C)N(C(=O)Nc2c(C)noc2C)C[C@H]1C | nt | nt | nt | nt | 2.1 | nt
C/C=C/c1ccc([C@@H]2[C@@H](CO)N(C(=O)C3CCOCC3)C23CN(C(=O)NC(C)C)C3)cc1 | nt | nt | nt | nt | 3.8 | nt
O=[N+]([O-])c1cc(-c2n[nH]c(-c3ccccc3)n2)cc([N+](=O)[O-])c1 | 4.8 | 3.0 | -6.6 | 71.9* | 1.1 | 8.8 | MPTP swell DR=19.8*;MPTP cs DR=<2.5*
CN1CCCC1CCOC(C)(c1ccccc1)c1ccc(Cl)cc1 (stereo not given) | 7.6 | -2.1 | 8.2 | 80.7* | -12.6 | -11.4 | MPTP swell DR=6.08*;MPTP cs DR=>80
CCCCNS(=O)(=O)c1ccc(NC(=O)C(Sc2ccccc2)c2ccccc2)cc1 (stereo not given) | -1.6 | 9.3 | -1.0 | 76.5* | nt | 67.8*
CCOc1cc(C2C(C(=O)O)c3cc(OCC)c(OCC)cc3C(=O)N2C)ccc1O (stereo not given) | -9.0 | 7.3 | -7.7 | -2.5 | nt | nt
CN(C)C(=O)c1cccc(-c2ccc([C@@H]3[C@@H](CO)N(C(=O)C4CC4)[C@H]3C#N)cc2)c1 | nt | nt | nt | nt | -0.3 | nt
CC(C)(C)[C@H]1CCC(=O)N([C@H](CSc2ccccc2)Cc2ccccc2)CC1 | -2.0 | 16.1 | 0.8 | 2.6 | -0.7 | nt
COc1ccc(-c2csc(NC(C)c3nc4cc(C(F)(F)F)ccc4n3CCOCCO)n2)cc1 (stereo not given) | -24.9 | -7.1 | -9.3 | 0.4 | 1.4 | nt
O=C1c2cc(Br)ccc2N(Cc2ccc(Br)cc2)S(=O)(=O)C1c1cc(Cl)c(Cl)cc1[N+](=O)[O-] (stereo not given) | 68.2* | -6.2 | -5.0 | 66.2* | nt | 18.0
